In paper PMC11006913 one finds binding signal data, which are given here for four sequences.

What all share (assay): PBM; 200 nM protein, PBS
Common to all, as to settings: dsDNA, one strand shown

Test [1] addresses HESX1 (Homo sapiens, UniProt Q9UBX0 95-180, R165K).
Test [2] concerns the target HOXA7 (Homo sapiens, UniProt P31268 116-202).
The target of test [3] is HESX1 (Homo sapiens, UniProt Q9UBX0 95-180).
Test [4] deals with HOXA2 (Homo sapiens, UniProt O43364 129-215, R185T).
Test [5] concerns the target ALX1 (Homo sapiens, UniProt Q15699 118-204, L144V).
Test [6] addresses HOXA2 (Homo sapiens, UniProt O43364 129-215, R185K).
In test [7] the target is ALX1 (Homo sapiens, UniProt Q15699 118-204, L144R).
ALX1 (Homo sapiens, UniProt Q15699 118-204, L144R), sequence (Q15699 118-204 L144R): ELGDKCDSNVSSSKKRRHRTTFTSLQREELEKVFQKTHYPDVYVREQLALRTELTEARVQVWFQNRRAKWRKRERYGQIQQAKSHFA
The target of test [8] is HESX1 (Homo sapiens, UniProt Q9UBX0 95-180, P111T).
HESX1 (Homo sapiens, UniProt Q9UBX0 95-180, P111T), sequence (Q9UBX0 95-180 P111T): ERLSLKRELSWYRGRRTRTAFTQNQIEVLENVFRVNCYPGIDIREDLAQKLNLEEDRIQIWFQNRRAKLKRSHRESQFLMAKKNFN
The target in test [9] is HESX1 (Homo sapiens, UniProt Q9UBX0 95-180, F115L).
HESX1 (Homo sapiens, UniProt Q9UBX0 95-180, F115L), sequence (Q9UBX0 95-180 F115L): as the sequence (Q9UBX0 95-180 P111T) above, with T17P, F21L counted along it
Test [10] deals with HOXA2 (Homo sapiens, UniProt O43364 129-215, Y150S).
HOXA2 (Homo sapiens, UniProt O43364 129-215, Y150S), sequence (O43364 129-215 Y150S): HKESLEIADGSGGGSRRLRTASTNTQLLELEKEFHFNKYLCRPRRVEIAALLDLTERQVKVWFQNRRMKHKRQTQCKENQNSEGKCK
The target in test [11] is HOXA7 (Homo sapiens, UniProt P31268 116-202, W177C).
HOXA7 (Homo sapiens, UniProt P31268 116-202, W177C), sequence (P31268 116-202 W177C): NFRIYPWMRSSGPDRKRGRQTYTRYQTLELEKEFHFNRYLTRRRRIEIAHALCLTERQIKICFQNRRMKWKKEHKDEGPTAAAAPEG
Test [12] deals with ALX1 (Homo sapiens, UniProt Q15699 118-204).
ALX1 (Homo sapiens, UniProt Q15699 118-204), sequence (Q15699 118-204): as the sequence (Q15699 118-204 L144R) above, with R27L counted along it
Test [13] addresses HOXA2 (Homo sapiens, UniProt O43364 129-215).
For test [14], the target named is HOXB9 (Homo sapiens, UniProt P17482 171-250, T197M).
HOXB9 (Homo sapiens, UniProt P17482 171-250, T197M), sequence (P17482 171-250 T197M): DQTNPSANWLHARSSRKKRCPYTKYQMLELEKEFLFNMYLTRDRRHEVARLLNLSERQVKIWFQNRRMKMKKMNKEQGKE
In the next test the target is HOXC9 (Homo sapiens, UniProt P31274 178-260, K195R).
HOXC9, sequence (P31274 178-260 K195R): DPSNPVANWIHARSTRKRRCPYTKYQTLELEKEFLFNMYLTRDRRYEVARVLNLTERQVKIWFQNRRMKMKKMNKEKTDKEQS
Test [15] has as its target ALX4 (Homo sapiens, UniProt Q9H161 200-286).
The target of test [16] is PRRX1 (Homo sapiens, UniProt P54821 80-166, F113S).
PRRX1 (Homo sapiens, UniProt P54821 80-166, F113S), sequence (P54821 80-166 F113S): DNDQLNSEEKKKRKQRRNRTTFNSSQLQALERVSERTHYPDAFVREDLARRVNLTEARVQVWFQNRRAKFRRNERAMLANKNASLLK
Test [17] addresses HOXB6 (Homo sapiens, UniProt P17509 132-218, K202E).
In test [18] the target is ALX4 (Homo sapiens, UniProt Q9H161 200-286, Q225E).
ALX4 (Homo sapiens, UniProt Q9H161 200-286, Q225E), sequence (Q9H161 200-286 Q225E): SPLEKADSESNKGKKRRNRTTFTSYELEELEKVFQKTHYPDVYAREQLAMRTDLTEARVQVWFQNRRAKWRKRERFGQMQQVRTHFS
Test [19] addresses HOXB9 (Homo sapiens, UniProt P17482 171-250).
In test [20] the target is MSX2 (Homo sapiens, UniProt P35548 130-214, R199I).
MSX2 (Homo sapiens, UniProt P35548 130-214, R199I), sequence (P35548 130-214 R199I): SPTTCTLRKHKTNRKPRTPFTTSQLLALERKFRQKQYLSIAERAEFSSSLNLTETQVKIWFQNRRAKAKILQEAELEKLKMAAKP
Test [21] deals with MSX2 (Homo sapiens, UniProt P35548 130-214).
MSX2 (Homo sapiens, UniProt P35548 130-214), sequence (P35548 130-214): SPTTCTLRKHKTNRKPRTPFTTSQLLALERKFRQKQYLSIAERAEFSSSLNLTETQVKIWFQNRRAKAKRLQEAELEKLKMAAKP
Test [22] has as its target PROP1 (Homo sapiens, UniProt O75360 56-141).
Test [23] concerns the target HESX1 (Homo sapiens, UniProt Q9UBX0 95-180, R109Q).
Test [24] addresses PROP1 (Homo sapiens, UniProt O75360 56-141, R99H).
The next test concerns the target ALX3 (Homo sapiens, UniProt O95076 139-225, L168Q).
The target of test [25] is HOXB9 (Homo sapiens, UniProt P17482 171-250, R186Q).
HOXB9 (Homo sapiens, UniProt P17482 171-250, R186Q), sequence (P17482 171-250 R186Q): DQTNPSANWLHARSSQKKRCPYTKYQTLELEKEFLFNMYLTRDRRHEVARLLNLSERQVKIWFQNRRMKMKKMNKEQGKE
In test [26] the target is PROP1 (Homo sapiens, UniProt O75360 56-141, F88S).
PROP1 (Homo sapiens, UniProt O75360 56-141, F88S), sequence (O75360 56-141 F88S): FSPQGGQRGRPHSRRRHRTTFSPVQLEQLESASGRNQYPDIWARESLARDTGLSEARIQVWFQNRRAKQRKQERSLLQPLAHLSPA
Test [27] concerns the target MSX2 (Homo sapiens, UniProt P35548 130-214, F161Y).
The target in test [28] is PRRX1 (Homo sapiens, UniProt P54821 80-166).
PRRX1 (Homo sapiens, UniProt P54821 80-166), sequence (P54821 80-166): as the sequence (P54821 80-166 F113S) above, with S34F counted along it
The target in test [29] is HOXB6 (Homo sapiens, UniProt P17509 132-218).
HOXB6 (Homo sapiens, UniProt P17509 132-218), sequence (P17509 132-218): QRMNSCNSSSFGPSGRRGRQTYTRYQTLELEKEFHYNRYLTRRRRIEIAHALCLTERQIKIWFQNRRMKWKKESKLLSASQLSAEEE
The target of test [30] is CRX (Homo sapiens, UniProt O43186 26-111).
CRX (Homo sapiens, UniProt O43186 26-111), sequence (O43186 26-111): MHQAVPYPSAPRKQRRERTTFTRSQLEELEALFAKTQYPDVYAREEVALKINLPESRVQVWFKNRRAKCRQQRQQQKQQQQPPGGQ
Test [31] addresses CRX (Homo sapiens, UniProt O43186 26-111, E42D).
Test [32] has as its target CRX (Homo sapiens, UniProt O43186 26-111, R41L).
In test [33] the target is HOXA4 (Homo sapiens, UniProt Q00056 201-287, W262R).
HOXA4 (Homo sapiens, UniProt Q00056 201-287, W262R), sequence (Q00056 201-287 W262R): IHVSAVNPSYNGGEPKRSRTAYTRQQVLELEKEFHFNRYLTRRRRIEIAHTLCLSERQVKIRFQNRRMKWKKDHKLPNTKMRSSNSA
Test [34] concerns the target HOXC10 (Homo sapiens, UniProt Q9NYD6 254-340).
Test [35] addresses HOXA4 (Homo sapiens, UniProt Q00056 201-287, R217L).
For a further test, the target named is T1, NKX2-6 (Homo sapiens, UniProt A6NCS4 118-204, R150C).
T1 sequence: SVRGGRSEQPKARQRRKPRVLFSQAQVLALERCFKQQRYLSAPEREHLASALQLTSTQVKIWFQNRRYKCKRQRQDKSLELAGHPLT

The target in test [36] is HOXA4 (Homo sapiens, UniProt Q00056 201-287).
HOXA4 (Homo sapiens, UniProt Q00056 201-287), sequence (Q00056 201-287): as the sequence (Q00056 201-287 W262R) above, with R62W counted along it
Test [37] concerns the target HOXC10 (Homo sapiens, UniProt Q9NYD6 254-340, K271E).
Test [38] concerns the target HOXA4 (Homo sapiens, UniProt Q00056 201-287, W262F).

HOXA2 (Homo sapiens, UniProt O43364 129-215, R185T), sequence (O43364 129-215 R185T): as the sequence (O43364 129-215 Y150S) above, with S22Y, R57T counted along it
HESX1 (Homo sapiens, UniProt Q9UBX0 95-180, R109Q), sequence (Q9UBX0 95-180 R109Q): as the sequence (Q9UBX0 95-180 P111T) above, with R15Q, T17P counted along it
HOXA2 (Homo sapiens, UniProt O43364 129-215, R185K), sequence (O43364 129-215 R185K): as the sequence (O43364 129-215 Y150S) above, with S22Y, R57K counted along it
HESX1 (Homo sapiens, UniProt Q9UBX0 95-180), sequence (Q9UBX0 95-180): as the sequence (Q9UBX0 95-180 P111T) above, with T17P counted along it
ALX1 (Homo sapiens, UniProt Q15699 118-204, L144V), sequence (Q15699 118-204 L144V): as the sequence (Q15699 118-204 L144R) above, with R27V counted along it
HOXA2 (Homo sapiens, UniProt O43364 129-215), sequence (O43364 129-215): as the sequence (O43364 129-215 Y150S) above, with S22Y counted along it
HESX1 (Homo sapiens, UniProt Q9UBX0 95-180, R165K), sequence (Q9UBX0 95-180 R165K): as the sequence (Q9UBX0 95-180 P111T) above, with T17P, R71K counted along it
HOXA7 (Homo sapiens, UniProt P31268 116-202), sequence (P31268 116-202): as the sequence (P31268 116-202 W177C) above, with C62W counted along it
HOXC10 (Homo sapiens, UniProt Q9NYD6 254-340, K271E), sequence (Q9NYD6 254-340 K271E): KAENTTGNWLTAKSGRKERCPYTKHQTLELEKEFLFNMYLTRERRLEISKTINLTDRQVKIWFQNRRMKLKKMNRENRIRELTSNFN
HOXA4 (Homo sapiens, UniProt Q00056 201-287, W262F), sequence (Q00056 201-287 W262F): as the sequence (Q00056 201-287 W262R) above, with R62F counted along it
HOXA4 (Homo sapiens, UniProt Q00056 201-287, R217L), sequence (Q00056 201-287 R217L): as the sequence (Q00056 201-287 W262R) above, with R17L, R62W counted along it
ALX3, sequence (O95076 139-225 L168Q): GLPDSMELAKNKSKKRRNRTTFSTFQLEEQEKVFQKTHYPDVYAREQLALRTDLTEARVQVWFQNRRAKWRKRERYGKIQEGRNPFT
ALX4 (Homo sapiens, UniProt Q9H161 200-286), sequence (Q9H161 200-286): as the sequence (Q9H161 200-286 Q225E) above, with E26Q counted along it
CRX (Homo sapiens, UniProt O43186 26-111, E42D), sequence (O43186 26-111 E42D): as the sequence (O43186 26-111) above, with E17D counted along it
PROP1 (Homo sapiens, UniProt O75360 56-141, R99H), sequence (O75360 56-141 R99H): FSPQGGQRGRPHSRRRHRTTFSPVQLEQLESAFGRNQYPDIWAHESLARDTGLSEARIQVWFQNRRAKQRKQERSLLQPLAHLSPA
CRX (Homo sapiens, UniProt O43186 26-111, R41L), sequence (O43186 26-111 R41L): as the sequence (O43186 26-111) above, with R16L counted along it
HOXC10 (Homo sapiens, UniProt Q9NYD6 254-340), sequence (Q9NYD6 254-340): as the sequence (Q9NYD6 254-340 K271E) above, with E18K counted along it
HOXB6 (Homo sapiens, UniProt P17509 132-218, K202E), sequence (P17509 132-218 K202E): as the sequence (P17509 132-218) above, with K71E counted along it
HOXB9 (Homo sapiens, UniProt P17482 171-250), sequence (P17482 171-250): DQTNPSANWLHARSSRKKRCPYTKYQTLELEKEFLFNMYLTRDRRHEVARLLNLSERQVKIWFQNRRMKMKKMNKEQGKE
MSX2 (Homo sapiens, UniProt P35548 130-214, F161Y), sequence (P35548 130-214 F161Y): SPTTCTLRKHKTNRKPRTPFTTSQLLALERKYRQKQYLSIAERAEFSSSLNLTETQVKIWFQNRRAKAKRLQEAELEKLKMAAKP
PROP1 (Homo sapiens, UniProt O75360 56-141), sequence (O75360 56-141): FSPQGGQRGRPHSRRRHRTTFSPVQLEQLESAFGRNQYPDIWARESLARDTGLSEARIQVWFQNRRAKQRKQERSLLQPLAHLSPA

Turning to CTGCATTA, the binding signal was 7.23 upbm affinity estimate (log intensity, higher = more binding, comparable within an allelic series) in the test with HESX1 [1]; 9.13 upbm affinity estimate (log intensity, higher = more binding, comparable within an allelic series) with HOXA7 [2]; 7.34 upbm affinity estimate (log intensity, higher = more binding, comparable within an allelic series) with HESX1 [3]; 9.52 upbm affinity estimate (log intensity, higher = more binding, comparable within an allelic series) in the test with HOXA2 [4]; 8.85 upbm affinity estimate (log intensity, higher = more binding, comparable within an allelic series) in the test with ALX1 [5]; 11.7 upbm affinity estimate (log intensity, higher = more binding, comparable within an allelic series) in the test with HOXA2 [6]. The binding signal with ALX1 [7] is 8.64 upbm affinity estimate (log intensity, higher = more binding, comparable within an allelic series); with HESX1 [8] it was 7.12 upbm affinity estimate (log intensity, higher = more binding, comparable within an allelic series); in the test with HESX1 [9], 6.71 upbm affinity estimate (log intensity, higher = more binding, comparable within an allelic series); in the test with HOXA2 [10], 10.6 upbm affinity estimate (log intensity, higher = more binding, comparable within an allelic series); with HOXA7 [11], 8.56 upbm affinity estimate (log intensity, higher = more binding, comparable within an allelic series); with ALX1 [12] it was 9.15 upbm affinity estimate (log intensity, higher = more binding, comparable within an allelic series). Moreover, the binding signal in the test with HOXA2 [13] was 9.83 upbm affinity estimate (log intensity, higher = more binding, comparable within an allelic series).
In the case of ATAATTGC, the binding signal in the test with HESX1 [1] was 12.2 upbm affinity estimate (log intensity, higher = more binding, comparable within an allelic series); with HOXB9 [14], 10.2 upbm affinity estimate (log intensity, higher = more binding, comparable within an allelic series); with HOXC9, 12.6 upbm affinity estimate (log intensity, higher = more binding, comparable within an allelic series); with HOXA7 [2] it was 11.5 upbm affinity estimate (log intensity, higher = more binding, comparable within an allelic series); with ALX4 [15] it was 13.6 upbm affinity estimate (log intensity, higher = more binding, comparable within an allelic series); with PRRX1 [16], 11.1 upbm affinity estimate (log intensity, higher = more binding, comparable within an allelic series). Further, the binding signal with HOXB6 [17] is 9.97 upbm affinity estimate (log intensity, higher = more binding, comparable within an allelic series); with ALX4 [18], 12.7 upbm affinity estimate (log intensity, higher = more binding, comparable within an allelic series); in the test with HESX1 [3], 12.4 upbm affinity estimate (log intensity, higher = more binding, comparable within an allelic series); in the test with HOXA2 [4] it was 12.4 upbm affinity estimate (log intensity, higher = more binding, comparable within an allelic series); with HOXB9 [19], 11.7 upbm affinity estimate (log intensity, higher = more binding, comparable within an allelic series); with MSX2 [20], 12.9 upbm affinity estimate (log intensity, higher = more binding, comparable within an allelic series). Also, the binding signal with ALX1 [5] was 11.4 upbm affinity estimate (log intensity, higher = more binding, comparable within an allelic series); with HOXA2 [6], 13.2 upbm affinity estimate (log intensity, higher = more binding, comparable within an allelic series); in the test with ALX1 [7], 11.1 upbm affinity estimate (log intensity, higher = more binding, comparable within an allelic series); with MSX2 [21], 14 upbm affinity estimate (log intensity, higher = more binding, comparable within an allelic series); in the test with PROP1 [22], 11.1 upbm affinity estimate (log intensity, higher = more binding, comparable within an allelic series); with HESX1 [23] it was 8.36 upbm affinity estimate (log intensity, higher = more binding, comparable within an allelic series). For the same sequence, the binding signal in the test with PROP1 [24] is 10.9 upbm affinity estimate (log intensity, higher = more binding, comparable within an allelic series); with ALX3 it was 10.3 upbm affinity estimate (log intensity, higher = more binding, comparable within an allelic series); with HESX1 [8], 10.6 upbm affinity estimate (log intensity, higher = more binding, comparable within an allelic series); in the test with HOXB9 [25], 11.5 upbm affinity estimate (log intensity, higher = more binding, comparable within an allelic series); in the test with PROP1 [26], 7.6 upbm affinity estimate (log intensity, higher = more binding, comparable within an allelic series); with MSX2 [27], 13.6 upbm affinity estimate (log intensity, higher = more binding, comparable within an allelic series). Besides, the binding signal with HESX1 [9] is 7.74 upbm affinity estimate (log intensity, higher = more binding, comparable within an allelic series); with HOXA2 [10], 10.8 upbm affinity estimate (log intensity, higher = more binding, comparable within an allelic series); in the test with HOXA7 [11], 8.84 upbm affinity estimate (log intensity, higher = more binding, comparable within an allelic series); with PRRX1 [28], 13.2 upbm affinity estimate (log intensity, higher = more binding, comparable within an allelic series); with HOXA2 [13], 12.2 upbm affinity estimate (log intensity, higher = more binding, comparable within an allelic series); with HOXB6 [29] it was 12 upbm affinity estimate (log intensity, higher = more binding, comparable within an allelic series).
With ACCGTCCG, the binding signal is 6.56 upbm affinity estimate (log intensity, higher = more binding, comparable within an allelic series) with HESX1 [1]; 8.31 upbm affinity estimate (log intensity, higher = more binding, comparable within an allelic series) in the test with CRX [30]; 6.57 upbm affinity estimate (log intensity, higher = more binding, comparable within an allelic series) in the test with HESX1 [3]; 8.44 upbm affinity estimate (log intensity, higher = more binding, comparable within an allelic series) with CRX [31]; 6.49 upbm affinity estimate (log intensity, higher = more binding, comparable within an allelic series) in the test with HESX1 [23]; 6.5 upbm affinity estimate (log intensity, higher = more binding, comparable within an allelic series) with HESX1 [8]. Also, the binding signal is 6.47 upbm affinity estimate (log intensity, higher = more binding, comparable within an allelic series) in the test with HESX1 [9] and 8.35 upbm affinity estimate (log intensity, higher = more binding, comparable within an allelic series) with CRX [32].
As for GCAGGCGC, the binding signal was 6.11 upbm affinity estimate (log intensity, higher = more binding, comparable within an allelic series) with HESX1 [1]; 9.8 upbm affinity estimate (log intensity, higher = more binding, comparable within an allelic series) in the test with HOXA4 [33]; 9.86 upbm affinity estimate (log intensity, higher = more binding, comparable within an allelic series) with HOXC10 [34]; 5.98 upbm affinity estimate (log intensity, higher = more binding, comparable within an allelic series) with HESX1 [3]; 6.79 upbm affinity estimate (log intensity, higher = more binding, comparable within an allelic series) with HOXA2 [4]; 9.64 upbm affinity estimate (log intensity, higher = more binding, comparable within an allelic series) in the test with HOXA4 [35]. In addition, the binding signal with NKX2-6 is 9.36 upbm affinity estimate (log intensity, higher = more binding, comparable within an allelic series); with ALX1 [5], 5.82 upbm affinity estimate (log intensity, higher = more binding, comparable within an allelic series); with HOXA2 [6], 10 upbm affinity estimate (log intensity, higher = more binding, comparable within an allelic series); with ALX1 [7] it was 5.84 upbm affinity estimate (log intensity, higher = more binding, comparable within an allelic series); in the test with HOXA4 [36], 9.74 upbm affinity estimate (log intensity, higher = more binding, comparable within an allelic series); with HOXC10 [37], 9.87 upbm affinity estimate (log intensity, higher = more binding, comparable within an allelic series). Besides, the binding signal in the test with HESX1 [23] is 6.31 upbm affinity estimate (log intensity, higher = more binding, comparable within an allelic series); with HESX1 [8], 6.16 upbm affinity estimate (log intensity, higher = more binding, comparable within an allelic series); in the test with HESX1 [9], 6.37 upbm affinity estimate (log intensity, higher = more binding, comparable within an allelic series); with HOXA2 [10], 10.3 upbm affinity estimate (log intensity, higher = more binding, comparable within an allelic series); with ALX1 [12] it was 5.72 upbm affinity estimate (log intensity, higher = more binding, comparable within an allelic series); with HOXA4 [38], 9.73 upbm affinity estimate (log intensity, higher = more binding, comparable within an allelic series). For the same sequence, the binding signal with HOXA2 [13] is 6.79 upbm affinity estimate (log intensity, higher = more binding, comparable within an allelic series).
